Sampled rows, rich in hits. Any-hit rate of the full collection: about 13%.
HCV inhibitor: qHTS Assay for Inhibitors of Hepatitis C Virus (HCV); Huh7.5.1 HCVcc-Cre infection, luciferase reporter, 44 h; Potency, µM (top dose mostly 41.8 µM), without a hit: at the top dose activity change, negative = inhibition, usual class: inhibitors; 340,000 tested, 3.4% active; also: potency is read from the fitted curve at half-maximal effect
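Compounds are dispensed onto cells plated 4 h earlier at 1,000 per well, with HCVcc-Cre virus (about 0.5 moi) added next. Following 44 h of culture, luminescent signal is measured for 15 sec after 15 min with substrate at room temperature.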
Pf growth 48h: Primary qHTS for delayed death inhibitors of the malarial parasite plastid, 48 hour incubation; P. falciparum luciferase growth in erythrocytes, 48 h; Potency, µM (titrated, usually from 28.7 µM), inactives show top-dose activity change, negative = inhibition, hits mostly inhibitors; 310,000 tested, 5.9% active; also: potency is read from the fitted curve at half-maximal effect
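Luciferase-expressing P. falciparum in infected erythrocytes (2% hematocrit, 0.1% parasitemia final) in RPMI 1640/0.5% Albumax were exposed to compound for 48 hours at 37 C, 5% CO2; growth read as luminescence.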
Pf growth 96h: Primary qHTS for delayed death inhibitors of the malarial parasite plastid, 96 hour incubation; 320,000 tested, 6.9% active; P. falciparum luciferase reporter growth, 96 h; Potency, µM (highest dose often 28.7 µM), without a hit: at the top dose activity change, negative = inhibition, usual class: inhibitors; also: potency is read from the fitted curve at half-maximal effect
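96 h incubation, 37 C, 5% CO2, of luciferase-reporter P. falciparum-infected RBCs (2% hematocrit, 0.05% parasitemia final) with test compounds; endpoint luminescence.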
HCMV antiviral: qHTS Assay for inhibitors of the human cytomegalovirus (HCMV) | 410,000 tested, 4.5% active | HFF cells, HCMV-luciferase reporter, 72 h; hits give low values | activity change, negative = inhibition, % at 57.5 µM | AID 1259415, 2018; in the data active = activity change below about -60%; inconclusive = no clear call, values can overlap the other calls; inactive = above about -39%
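Screen run at 2 compound doses on HFFs infected with reporter HCMV, MOI 1 PFU/cell. Luciferase activity from cell lysates at 72 h post infection gave inhibition relative to buffer-only and Salinomycin wells.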
* marks the source's active call; other numbers are inactive results; ? = inconclusive; nt = no result given; [ ] = remark or other dose. Unless noted, calls follow the shape of the dose curve; as a rule, active = well fitted inhibition curve with a large enough effect; inconclusive = small, poorly fitted or top-dose-only effect, or another doubt; inactive = no such curve, though single readings can be large or run the other way. % is scaled to controls: 0 for no effect and ±100 for the full control effect.

SMILES	HCV inhibitor	Pf growth 48h	Pf growth 96h	HCMV antiviral
CC(C)c1ccc(N2C(=O)NC(=O)/C(=C\c3cnc(-c4ccccc4)nc3)C2=O)cc1	10%	78%	196%	-88*
O=C(N/N=C(\CC(=O)c1cccs1)C(F)(F)F)c1ccncc1	?	0.23µM*	?	-76*
O=S(=O)(c1ccc(F)cc1)N(CC(O)Cn1c2ccccc2c2ccccc21)c1ccccc1 (centres undefined)	nt	nt	nt	-33
CCN1CCCC1CNC(=O)c1ccc(Sc2ccc(F)cc2)c([N+](=O)[O-])c1 (centres undefined)	6.3µM*	?	?	-18
COc1ccc(NC(=O)Cn2c(=O)oc3cc(Cl)ccc32)c(OC)c1	-7%	-5%	?	32
Cc1cc(SCC(=O)Nc2cccc(S(=O)(=O)N3CCOCC3)c2)nc2ccccc12	13µM*	-30%	?	-19
COc1ccc(Cc2nnc(NC(=O)C3CC(=O)N(c4ccccc4)C3)s2)cc1OC (centres undefined)	-8%	0%	2.9µM*	80
Clc1cccc(Nc2nc(-c3ccncc3)cs2)c1	10µM*	-4%	30%	146
CCC(CO)Oc1cc(NCc2cc(C)cc(C)c2)c2ncn(C(C)C)c2c1 (centres undefined)	1.6µM*	nt	nt	7
COc1ccc(CNCc2c(C(=O)O)c(C)n(Cc3ccccc3C)c2C)cc1OC	nt	nt	nt	2
CCCCN(C)C(=O)Cn1cnc2sc(C)c(S(=O)(=O)N3CCN(c4ccccc4OC)CC3)c2c1=O	-18%	12µM*	3%	-19
O=S(=O)(c1ccc(OCC(O)CNC23CC4CC(CC(C4)C2)C3)c(Cl)c1)N1CCOCC1 (centres undefined)	?	10µM*	?	-12
COc1ccc(C2/C=C\CN(C(=O)Nc3ccccc3-c3ccccc3)CC(=O)N2Cc2ccc(F)cc2)cc1 (centres undefined)	?	13µM*	13µM*	nt
Cc1ccc(C(=O)N2CCCC(N3CCN(c4ccccc4C)CC3)C2)c(=O)[nH]1 (centres undefined)	14%	-8%	0%	-70*
O=C(CCSc1nc(-c2ccc3c(c2)OCO3)cc(C(F)(F)F)n1)NCc1ccccc1	?	?	6%	-3
O=[N+]([O-])c1ccc(N=NNc2ccccc2)cc1	-2%	217%	31%	nt
CN(C)C(=O)/C(=C/c1cn(-c2ccccc2)nc1-c1cccc([N+](=O)[O-])c1)NC(=O)c1ccccc1	16%	8%	28%	59
CC[C@]12CCCN3CCc4c(n(c5ccccc45)[C@@](O)(C(=O)OC)C1)[C@@H]32	-5%	57%	35%	-33
CC(C)=CCC/C(C)=C/CNC(=O)C[C@H]1C[C@H](C(=O)N(C(C)C)C(C)C)[C@@]2(C)c3[nH]c4cc(CCC(=O)N(C)C)ccc4c3CCN2C1=O	10µM*	nt	nt	-15
CCN1CCN(C(=O)c2ccc(Sc3ccccc3Cl)c([N+](=O)[O-])c2)CC1	-12%	-2%	-4%	-11
O=C(NC1CCCc2ccccc21)c1cn2ccccc2n1 (centres undefined)	?	8%	1%	5
COc1ccc(OC)c(NC(=O)Cn2c(=O)cc(-c3ccccc3)c3c(C)nn(C)c32)c1	nt	nt	nt	-12
COc1ccccc1N1CCN(c2nc3ccccc3n3cnnc23)CC1	nt	nt	nt	-17
CCCCN(C)C(=O)c1cc2cc3ccc(OC)cc3nc2s1	11µM*	114%	27%	50
Nc1nc(CN2CCCCCC2)nc(Nc2ccccc2)n1	-1%	4%	?	-21
SMILES	HCV inhibitor	Pf growth 48h	Pf growth 96h	HCMV antiviral
CCN(CCCNC(=O)c1nn(-c2ccc(C)cc2)c(=O)c2c1c1ccccc1n2C)c1cccc(C)c1	nt	nt	nt	12
O=C(Nc1ccon1)c1ccc(OC2CCCC2)cc1	-17%	-14%	5.2µM*	86
COc1ccc(N2CCN(C(=O)COCc3cc(-c4ccc5c(c4)OCO5)on3)CC2)cc1	0%	-16%	?	-13
CCN(c1ccccc1)S(=O)(=O)c1ccc(Cl)c(C(=O)N(CC2CCCO2)C2CCS(=O)(=O)C2)c1 (centres undefined)	?	1.7µM*	?	?
Cc1ccc(NC(=O)CSCC(=O)Nc2cccc(S(=O)(=O)N3CCCCCC3)c2)cc1	13µM*	?	?	-39
Cc1noc(-c2ccc(-c3noc(-c4cccc(F)c4)n3)cc2)n1	nt	nt	nt	4
Cc1ccc(C(C(=O)NCc2ccco2)N(CCc2ccccc2)C(=O)Cn2nnc3ccccc32)o1 (centres undefined)	-2%	13µM*	nt	41
CCC(Cc1ccccc1)NS(=O)(=O)c1ccc2c(c1)NC(=O)C(C)S2 (centres undefined)	?	-32%	15µM*	-86*
C=CCn1c(SCC(=O)Nc2sccc2C(N)=O)nc2sc(CC)cc2c1=O	11µM*	?	nt	-78*
Cc1ccc2cc(CN(Cc3ccco3)C(=O)NCc3ccccc3)c(=O)[nH]c2c1C	?	-29%	12µM*	-11
COc1cccc(C(N)CC(=O)O)c1 (centres undefined)	6%	15%	8.3µM*	nt
CCc1ccccc1NC(=O)C1CCCN(S(=O)(=O)c2cccc3nsnc23)C1 (centres undefined)	nt	nt	nt	-14
C=CCSc1n[nH]c(-c2ccc(OC)cc2)n1	20%	183%	nt	73
O=C(C1CCCN1S(=O)(=O)c1cccc2nsnc12)N1CCCCC1 (centres undefined)	26%	14%	22%	-35
CC(C)NC(=O)c1ccc(-n2c(-c3ccccc3)cc3c2CCCC3)cc1	nt	nt	nt	-68*
COCCc1ncc(CN2CCC(C(=O)Nc3cccc(-c4cscn4)c3)CC2)cn1	?	-7%	12%	-15
O=C(c1cnccn1)N1CC(=O)N2[C@@H](CO)[C@H](c3ccc(Br)cc3)[C@@H]2C1	nt	nt	nt	-23
O=C(C1=C[C@H](c2ccc(C(F)(F)F)cc2)C[C@H](OCc2ccc(CO)cc2)O1)N1CCN(Cc2ccc3c(c2)OCO3)CC1	10µM*	?	3.7µM*	-18
O=C(Nc1nccs1)c1cc(S(=O)(=O)N2CCCCC2)ccc1Cl	7%	15%	?	41
COc1cc(C(C)=O)ccc1OCC(=O)Nc1ccccc1N1CCCC1	-14%	-23%	10µM*	4
Cc1cc2n(n1)C(c1ccc3c(c1)OCO3)Nc1ccccc1-2 (centres undefined)	?	42%	27%	47
O=S(=O)(c1ccc(N2CCOCC2)cc1)N1CCOCC1	9%	-3%	nt	15
COCCNC(=O)C(c1ccccc1F)N(C(=O)C(=O)NC1CCCC1)C1CCCCC1 (centres undefined)	?	-4%	12µM*	-80*

Source: PubChem (National Center for Advancing Translational Sciences (NCATS))
